From PubChem
VDR inhibitor: blocks the human vitamin D receptor; VDR-SRC2-3 peptide fluorescence polarization, 2 h; 0.93% of 400,000 active; P11473; Potency, µM, without a hit: max response, negative = inhibition, actives largely listed as inhibitors
Target sequence (P11473 whole entry, looked up): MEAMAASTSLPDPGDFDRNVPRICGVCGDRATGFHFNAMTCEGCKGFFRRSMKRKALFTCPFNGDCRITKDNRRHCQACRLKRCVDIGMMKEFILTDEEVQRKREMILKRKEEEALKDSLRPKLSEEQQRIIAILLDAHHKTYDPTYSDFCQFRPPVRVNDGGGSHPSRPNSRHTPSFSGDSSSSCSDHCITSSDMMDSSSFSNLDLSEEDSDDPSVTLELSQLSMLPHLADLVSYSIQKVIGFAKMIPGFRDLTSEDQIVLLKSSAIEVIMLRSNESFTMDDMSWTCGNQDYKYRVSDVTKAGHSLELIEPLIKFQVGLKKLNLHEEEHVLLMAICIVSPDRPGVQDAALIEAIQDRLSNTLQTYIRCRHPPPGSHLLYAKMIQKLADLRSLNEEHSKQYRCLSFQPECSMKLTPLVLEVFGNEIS
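Fluorescence polarization assay measuring small-molecule disruption of VDR binding to the coregulator peptide SRC2-3. Compounds were pin-transferred (23 nl) into the reagent mix and incubated 2 h at room temperature before reading.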
KAT2A inh: blocks human GCN5L2 histone acetyltransferase | GCN5L2 HAT assay, ThioGlo1 CoA-SH fluorescence | Potency, µM (highest dose often 58.9 µM), inactives show at the top dose activity change, negative = inhibition, usual class: inhibitors | 0.21% of 390,000 active
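Fluorescence readout, Ex340nm/Em540nm: ThioGlo1 (50uM final) reacts with free CoA thiol released as 20nM GCN5L2 acetylates H3(1-25) peptide (75uM) using acetyl-CoA (70uM). Compound and enzyme sat 15 min beforehand; 20 min room-temperature reaction.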
TrxR1 substrate: is turned over as a substrate by rat TrxR1 | Potency, µM (titrated, usually from 114 µM), for inactives: top-dose activity change, negative = substrate turnover | O89049 | purified TrxR1 substrate turnover, NADPH consumption readout | 0.01% of 390,000 active; also: nearly all actives have a fitted effect of over 50% in size
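Rat TrxR1, dispensed at 90 nM, was prereduced with 400 uM NADPH (final) for 5 min at ~22 deg C, then incubated with compound 15 min before 400 uM selenite. A first-read NADPH fluorescence drop versus no-compound background flagged substrates.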
rTrxR1 inhibitor: blocks rat thioredoxin reductase 1. AID 588453. recombinant rTrxR1, NADPH fluorescence consumption, selenite substrate. Potency, µM (highest dose often 114 µM), inactives show at the highest dose activity change, negative = inhibition, hits mostly inhibitors. 1% of 390,000 active; also: nearly all actives have a fitted effect of over 65% in size
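Rat TrxR1 (90 nM in the dispensed reagent) was pre-reduced with 400 uM NADPH for 5 min at room temperature, then incubated with compound for 15 min. After 400 uM selenite was added, NADPH fluorescence (Ex 340/Em 450 nm) was followed for 8 min.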
Starred values were filed as active, the others as inactive; i = inactive; u = inconclusive; x = not tested or not shown; ! = not active in a repeat; [ ] = another dose, or the depositor's remark. This is a sample that favours compounds with a hit; in the whole collection about 1.8% have one here. Calls follow the shape of the dose curve; as a rule, active = well fitted curve in the direction sought with a large enough effect; inconclusive = small, poorly fitted or top-dose-only effect, or another doubt; inactive = no such curve, though single readings can be large; an effect the other way counts as inactive or inconclusive. % is scaled to controls: 0 for no effect and ±100 for the full control effect; potency is read from the fitted curve at half-maximal effect.

SMILES	VDR inhibitor	KAT2A inh	TrxR1 substrate	rTrxR1 inhibitor
CC1(C)CC(=O)C(C(c2cccc([N+](=O)[O-])c2)C2C(=O)CC(C)(C)CC2=O)C(=O)C1	u	-6%	0%	u
CC1=CC2C(=O)c3cccc(O)c3C(=O)C2C(O)=C1 (configuration not stated)	25µM*	x	x	x
CCOC(=O)C1CCN(C(=O)CS(=O)Cc2nc(-c3ccc(C)cc3)oc2C)CC1 (configuration not stated)	u	-5%	1%[57.1 µM]	14µM*
Cn1c(SCC(=O)N/N=C/C=C/c2ccco2)nc2ccccc21	-16%	u	-13%	45µM*
Cc1cc(=O)c2c(O)cc(O)c(C)c2o1	u	-10%	x	x
COc1ccc(C(C)=O)cc1COC(=O)c1cc(C)oc1C	-2%	-3%	-4%	10µM*
O=C(CSCc1cnn(-c2ccccc2)c1-n1cccc1)NCc1ccccc1F	-1%	-8%	1%	7%
O=C(O)CCc1ccc(-c2ccccc2)n1-c1ccc(C(=O)O)cc1	u	-3%	5%	79µM*
O=C(c1cc(C(F)(F)F)cc(C(F)(F)F)c1)N1CCC2(CC1)CCN(c1ccncc1)CC2	9%	-16%	x	x
Cc1ccc(C(=O)NCC(=O)NCC(=O)OCC(=O)c2ccc([N+](=O)[O-])cc2)cc1	79µM*	3%	-3%	-15%
Cc1cc(=O)oc2cc(O)ccc12	-10%	u	i	50µM*
COc1ccc(-n2nnc3c(SC(C(C)=O)C(=O)N(C)C)ncnc32)cc1 (configuration not stated)	7.1µM*	-11%	-7%	-16%
CCN1C(=O)C(Cc2nc3ccccc3c(=O)n2-c2cccc(C)c2)c2ccccc21 (configuration not stated)	9%	-1%	1%	23%
CCC(C(=O)Nc1cc(OC)ccc1OC)n1nc(-c2ccccc2)c2c(c1=O)CCCC2 (configuration not stated)	1%	-17%	-3%	8%
O=C(N/N=C/C(Cl)=C/c1ccc([N+](=O)[O-])cc1)C(=O)Nc1cccc(C(=O)O)c1	u	-6%	-17%	79µM*
Cc1oc2c(O)c(O)ccc2c(=O)c1-c1ccccc1	6%	-8%	0%	-1%
Cc1ccc([C@@H]2C3COCC=C3C(C#N)=C(N)C2(C#N)C#N)o1 (some centres not stated)	u	-3%	19%	7.9µM*
CN(C)c1ccc(/C=c2\[nH]c(=O)/c(=C\c3ccc(N(C)C)cc3)[nH]c2=O)cc1	x	x	5%[57.1 µM]	17%[57.1 µM]
Cc1ccc(S(=O)(=O)NC2OC(=O)C(Cl)=C2Cl)cc1 (configuration not stated)	-7%	3%	-2%	10µM*
N#CC1=C(N)C(C#N)(C#N)C2(C(=O)Nc3ccccc32)C2CCCC=C12 (configuration not stated)	-3%	-9%	-7%	56µM*
CC(c1ccc(N(C)C)cc1)c1ccnc2ccccc12 (configuration not stated)	x	x	5%	24%
CC(C)CCn1c(SCc2ccc(Cl)cc2)nc2c1c(=O)[nH]c(=O)n2C	u	3%	4%	2%
CC1CCCCN1C(=O)COC(=O)CSc1ccc(C(N)=O)cc1[N+](=O)[O-] (configuration not stated)	6%	x	6%[57.1 µM]	13%[57.1 µM]
O=C(Cn1nc(-c2ccco2)ccc1=O)Nc1ccc(Br)cc1	u	-8%	20%	40µM*
Cc1cc(C)c2c(=O)n(CC(=O)Nc3ccc(Cl)cc3)sc2n1	40µM*	u	-4%	1%
SMILES	VDR inhibitor	KAT2A inh	TrxR1 substrate	rTrxR1 inhibitor
N/C(=N\OC(=O)/C=C/c1ccccc1)c1ccccn1	2%	2%	3%	20%
O=C(CCN1CCc2ccccc21)c1ccc2c(c1)OCCO2	-28%	-1%	15%[57.1 µM]	u
CCc1ccc(-n2c(CCC(=O)O)ccc2-c2cccs2)cc1	-22%	-11%	8%	35µM*
Cc1ccc(C)c(CSc2cn(CCNC(=O)c3cccs3)c3ccccc23)c1	2%	-12%	-3%	8%
CC(C)(C)OC(=O)N1CC=C2C(C#N)=C(N)C(C#N)(C#N)C(c3cccs3)C2C1 (configuration not stated)	35µM*	11%	-1%	u
O=C(Nc1cccnc1Cl)c1cnn2c1NC(=C1CC1)C=C2C(F)F	x	x	3%	0%
C[N+](C)(CCCCCI)c1ccc(/C=C/c2nc3ccccc3s2)cc1	x	x	-10%	-26%
COc1cc(/C=C2\CCCc3c2nc2ccccc2c3C(=O)O)cc(Br)c1O	-1%	-6%	-13%	-23%
CC1(C)c2ccccc2N2CCC(=O)NC21/C=C/c1ccco1 (configuration not stated)	14%	-5%	-3%	40µM*
CC(C(=O)N(C)C1CCS(=O)(=O)C1)N1C(=O)/C(=C/c2ccc(F)cc2)SC1=S (configuration not stated)	79µM*	-14%	-8%	-15%
CCCC(=O)N(Cc1cc(=O)[nH]c2ccccc12)c1ccc(OC)cc1	-1%	18%	4%	10%
CCN1CCN(CC(O)COCCOc2ccc(Br)cc2)CC1 (configuration not stated)	-23%	0%	4%	18%
CN(Cc1ccco1)c1nc(-c2ccccc2C(F)(F)F)nc2ccccc12	35µM*	-18%	x	x
CC(c1ccccc1)N1CCN(C(=O)CCl)CC1 (configuration not stated)	u	-3%	3%	16µM*
O=C(c1ccncc1)N1CCC2(CC1)CCN(c1cccc(-c3ccccc3)c1)CC2	u	-7%	x	x
COCCNC(=O)/C(C#N)=C/c1cccc(/C=C(\C#N)C(=O)NCCOC)c1	35µM*	-3%	4%[57.1 µM]	u
c1coc(-c2nc3c([nH]2)CCc2nonc2-3)c1	-11%	0%	12%	22µM*
Cc1ccc(COc2ccccc2C(=S)N2CCCC2)cc1	3%	-7%	4%[57.1 µM]	8%[57.1 µM]
Cc1ccc(NC(=O)c2noc3c2CCC3)cc1C	-11%	u	13%	50µM*
CC(=O)N1CCc2c(sc3c2c(=O)n(-c2ccc(C)cc2)c(=O)n3Cc2c(F)cccc2Cl)C1	4%	0%	1%	5%
Cc1ccc(-c2cc(-c3ccc(Cl)cc3)c(C#N)c(N)n2)o1	u	u	35%	50µM*
CCS(=O)(=O)c1ncc(Cl)c(C(=O)NCc2ccccc2)n1	-7%	-4%	4%	5.6µM*
CC1(C)Cc2nc3oc4c(=S)nc[nH]c4c3cc2CO1	4%	2%	-8%	11µM*
COc1cccc(NC(=S)NC(=O)/C=C/c2ccco2)c1	-15%	-13%	6%[57.1 µM]	-31%[57.1 µM]
Cc1c(Cl)cccc1NC(CC(=O)c1ccccc1)C(=O)OCC(=O)c1cccs1 (configuration not stated)	u	-5%	-8%	40µM*
SMILES	VDR inhibitor	KAT2A inh	TrxR1 substrate	rTrxR1 inhibitor
CCCCCCn1c(SCC(=O)OC)nc2c1c(=O)[nH]c(=O)n2C	22µM*	-17%	8%[57.1 µM]	-11%[57.1 µM]
Cc1ccc2oc(-c3ccc(C)c(NC(=O)COc4ccccc4C)c3)nc2c1	x	x	5%	28%
COc1ccc(OCC(=O)N/N=C/c2ccc(OC)c(OC)c2C(=O)O)cc1	-8%	32%	-8%	-11%
CCCCCCCCCCCCN1C/C(=C\C(=O)OCC)c2cc(C(F)(F)F)ccc2S1(=O)=O	-18%	-12%	-8%	u
O=S(=O)(NCCc1csc2nc(-c3ccccc3)nn12)c1cc(F)ccc1F	12%	0%	5%[57.1 µM]	11%[57.1 µM]
Cc1cccc(C(=O)Nc2c(C(=O)NCc3ccc(Cl)cc3)sc3nc(C)cc(C)c23)c1	1%	-4%	10%[11.4 µM]	1%
